From PubChem BioAssay (NCATS)
Inconclusive results are not listed. Active and inactive are the calls of the source. Calls follow the shape of the dose curve; as a rule, active = well fitted curve in the direction sought with a large enough effect; inconclusive = small, poorly fitted or top-dose-only effect, or another doubt; inactive = no such curve, though single readings can be large; an effect the other way counts as inactive or inconclusive.

Experiments:
[1] = qHTS of pediatric cancer cell lines to identify multiple opportunities for drug repurposing: Primary screen for NB1643 cells (AID 1347099); also: nearly all actives have a fitted effect of over 50% in size
Method in brief: (§1)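 ATP-based luminescence (CellTiter-Glo) quantifies viability after a 48-hour exposure. Compounds are dosed across 8 or 11 final concentrations; DMSO and 2.3 µM bortezomib serve as controls.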

[2] = qHTS of pediatric cancer cell lines to identify multiple opportunities for drug repurposing: Primary screen for OHS-50 cells (AID 1347103); also: potency is read from the fitted curve at half-maximal effect; nearly all actives have a fitted effect of over 40% in size
Method in brief: (§2)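 Cells (500-1,000/well) rested 5 h, then received compounds for 48 h; metabolically active cells were measured by CellTiter-Glo luminescence. Final concentrations spanned up to 46 µM (MIPE, 11-point) or 0.59 nM-46 µM (NPC, 8-point) in primary screens, 11-point in follow-ups.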

[3] = qHTS of pediatric cancer cell lines to identify multiple opportunities for drug repurposing: Primary screen for MG 63 (6-TG R) cells (AID 1347105); also: nearly all actives have a fitted effect of over 50% in size; also: potency is read from the fitted curve at half-maximal effect
Method in brief: as §1

[4] = qHTS of pediatric cancer cell lines to identify multiple opportunities for drug repurposing: Primary screen for control Hh wild type fibroblast cells (AID 1347106);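 also: series mostly up to about 46 µM; a drop in luminescence marks cytotoxicity and a rise apparent proliferation; nearly all actives have a fitted effect of over 55% in size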
Method in brief: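 Cells (500-1,000/well) in growth media were settled 5 h at 37 degrees C, then given compounds for 48 h. Viability was read as CellTiter-Glo luminescence. Primary runs used MIPE at 11 points (0.78 nM-46 µM) and NPC at 8 points (0.59 nM-46 µM); follow-ups used 11 points.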

[5] = qHTS of pediatric cancer cell lines to identify multiple opportunities for drug repurposing: Primary screen for Rh30 cells (AID 1347107); also: series mostly up to about 46 µM; nearly all actives have a fitted effect of over 75% in size
Method in brief: (§3)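 Viability after 48 h compound treatment at 37C, 500-1,000 cells/well, read as ATP luminescence with CellTiter-Glo. Primary screens used 11-point (MIPE, 0.78 nM-46 µM) or 8-point (NPC, 0.59 nM-46 µM) final concentrations; follow-up screens used 11-point dilutions.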

[6] = qHTS of pediatric cancer cell lines to identify multiple opportunities for drug repurposing: Primary screen for Rh41 cells (AID 1347108);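 also: series mostly up to about 46 µM; luminescence drop marks cytotoxic hits; nearly all actives have a fitted effect of over 70% in size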
Method in brief: as §1

[7] = qHTS of pediatric cancer cell lines to identify multiple opportunities for drug repurposing: Confirmatory screen for A673 cells (AID 1347110); also: potency is read from the fitted curve at half-maximal effect; nearly all actives have a fitted effect of over 65% in size
Method in brief: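 qHTS titration format: primary MIPE 0.78 nM-46 µM (11 pts), NPC 0.59 nM-46 µM; confirmation 11 pts. 48 h, CTG luminescence.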

[8] = qHTS of pediatric cancer cell lines to identify multiple opportunities for drug repurposing: Confirmatory screen for SK-N-MC cells (AID 1347111);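 also: potency is read from the fitted curve at half-maximal effect; cells exposed to compound for 48 h before the readout; nearly all actives have a fitted effect of over 70% in size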
Method in brief: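 SK-N-MC cells at 500-1,000 cells/well in growth media were pre-incubated 5 h, then exposed to compounds at 11-point dilutions for 48 h at 37 degrees C, 5% CO2. Viability was read as CellTiter-Glo luminescence.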

[9] = qHTS of pediatric cancer cell lines to identify multiple opportunities for drug repurposing: Confirmatory screen for LAN-5 cells (AID 1347113); also: nearly all actives have a fitted effect of over 65% in size; also: potency is read from the fitted curve at half-maximal effect
Method in brief: as §3

[10] = qHTS of pediatric cancer cell lines to identify multiple opportunities for drug repurposing: Confirmatory screen for NB-EBc1 cells (AID 1347115); also: nearly all actives have a fitted effect of over 45% in size; also: potency is read from the fitted curve at half-maximal effect
Method in brief: as §3

[11] = qHTS of pediatric cancer cell lines to identify multiple opportunities for drug repurposing: Confirmatory screen for BT-37 cells (AID 1347117); also: potency is read from the fitted curve at half-maximal effect;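 also: viability measured after 48 h of compound exposure; nearly all actives have a fitted effect of over 55% in size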
Method in brief: as §3

[12] = qHTS of pediatric cancer cell lines to identify multiple opportunities for drug repurposing: Confirmatory screen for TC32 cells (AID 1347118); also: potency is read from the fitted curve at half-maximal effect; nearly all actives have a fitted effect of over 65% in size
Method in brief: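 qHTS, TC32, 48 h drug treatment, CellTiter-Glo luminescence as a proxy for metabolically active cells; primary top concentration 46 µM (MIPE 11-pt, NPC 8-pt); confirmatory 11-pt.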

[13] = qHTS of pediatric cancer cell lines to identify multiple opportunities for drug repurposing: Primary screen for LAN-5 cells (AID 1347100); also: potency is read from the fitted curve at half-maximal effect
Method in brief: as §3

[14] = qHTS of pediatric cancer cell lines to identify multiple opportunities for drug repurposing: Confirmatory screen for MG 63 (6-TG R) cells (AID 1347119); also: nearly all actives have a fitted effect of over 55% in size
Method in brief: as §3

[15] = qHTS of pediatric cancer cell lines to identify multiple opportunities for drug repurposing: Primary screen for BT-12 cells (AID 1347101); also: nearly all actives have a fitted effect of over 25% in size; also: potency is read from the fitted curve at half-maximal effect
Method in brief: as §2

[16] = qHTS of pediatric cancer cell lines to identify multiple opportunities for drug repurposing: Primary screen for RD cells (AID 1347104); also: nearly all actives have a fitted effect of over 55% in size; also: potency is read from the fitted curve at half-maximal effect
Method in brief: as §1

[17] = qHTS of pediatric cancer cell lines to identify multiple opportunities for drug repurposing: Primary screen for Rh18 cells (AID 1347102); also: nearly all actives have a fitted effect of over 65% in size
Method in brief: as §3

Measured: Potency

CC(=O)[C@@]1(O)CC[C@H]2[C@@H]3C[C@H](C)C4=CC(=O)CC[C@]4(C)[C@H]3CC[C@@]21C
active: [2] 27600 nM | [7] 261 nM | [8] 4140 nM | [12] 10400 nM
inactive: [1] | [3] | [4] | [5] | [6] | [9] | [10] | [11]

CCOC(=O)C1=C(C)NC(C)=C(C(=O)OCC)C1c1ccccc1/C=C/C(=O)OC(C)(C)C
inactive: [5]
active: [2] 15500 nM | [3] 26600 nM

COc1c(C)c2c(c(O)c1C/C=C(\C)CCC(=O)OCCN1CCOCC1)C(=O)OC2
active: [13] 841 nM | [7] 3690 nM | [8] 1650 nM | [9] 1650 nM | [10] 827 nM | [11] 1310 nM | [12] 1470 nM
inactive: [4] | [5] | [6] | [14]

Cc1nc(N)nc(N)c1-c1ccc(Cl)c(Cl)c1
inactive: [1] | [4] | [5] | [6] | [9] | [14]
active: [15] 872 nM | [2] 2760 nM | [16] 1330 nM | [7] 1650 nM | [8] 147 nM | [12] 147 nM

c1ccc(C(O[C@H]2CCCN(CCc3ccc4c(c3)OCO4)C2)c2ccccc2)cc1
inactive: [1] | [17] | [16] | [3] | [4] | [5] | [6]

O=C1Nc2ccccc2C1(c1ccc(O)cc1)c1ccc(O)cc1
active: [2] 872 nM | [3] 133 nM
inactive: [13] | [15] | [16] | [4] | [5] | [6]

CCCCN(CCN(CCCC)C(=O)N1CCOCC1)C(=O)N1CCOCC1
inactive: [13] | [17] | [16] | [3] | [5]

CC(=O)Oc1ccc(C2(c3ccc(OC(C)=O)cc3)Oc3ccccc3NC2=O)cc1
inactive: [17] | [5]
active: [15] 19500 nM | [2] 12300 nM | [3] 4220 nM
